Results from PubChem BioAssay (Tox21).
Records with an inconclusive call do not appear. Calls of active or inactive are those of the source. The call rests on the fitted dose curve; in most records, active means well fitted curve in the direction sought with a large enough effect in the repeat runs; inconclusive means weak or mixed curves; inactive means no such curve, though single readings can be large; an effect the other way counts as inactive or inconclusive. Positions of bridges follow the written chain, without caps; N, C: chain ends. Non-standard residues stand in square brackets, D forms with d. Residues, ends and D or L forms follow the SMILES beside them. hArg = N=C(N)NCCCC[C@H](N)C(=O)O; Mpa = O=C(O)CCS

Key:
[1] = qHTS RealTime-Glo MT Cell Viability Assay in HEK293 cells - 32 hour (AID 1224868); further: top concentration of the series differs between compounds; nearly all actives have a fitted effect of over 50% in size
In short: (§1)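 Nonlytic real-time viability readout: viable cells convert prosubstrate to NanoLuc substrate, giving luminescence proportional to live cell number. HEK293, 600 cells/well, compound added after 5 h, continuous culture at 37 C.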

[2] = A CellTox Green Cytotoxicity Assay to monitor cytotoxicity in HEK293 cells - 0 hour (AID 1224869); further: nearly all actives have a fitted effect of over 50% in size
In short: (§2)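 HEK293 cells premixed with CellTox Green dye were seeded at 600 cells/well and left 5 h at 37 C/5% CO2 before pin transfer of 23 nL compound in DMSO. Fluorescence from dye bound to dead-cell DNA was read during 40 h treatment.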

[3] = qHTS RealTime-Glo MT Cell Viability Assay in HepG2 cells - 40 hour (AID 1224870); further: nearly all actives have a fitted effect of over 50% in size
In short: (§3)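 HepG2 cells (600/well) mixed with RealTime-Glo MT reagent, settled 5 h at 37 C/5% CO2 before compound addition. Nonlytic NanoLuc luminescence from viable-cell prosubstrate reduction read repeatedly during 40 h treatment at 37 C.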

[4] = A CellTox Green Cytotoxicity Assay to monitor cytotoxicity in HEK293 cells - 40 hour (AID 1224871); further: nearly all actives have a fitted effect of over 45% in size
In short: as §2

[5] = qHTS RealTime-Glo MT Cell Viability Assay in HEK293 cells - 16 hour (AID 1224872); further: top concentration of the series differs between compounds; nearly all actives have a fitted effect of over 50% in size
In short: as §1

[6] = qHTS RealTime-Glo MT Cell Viability Assay in HEK293 cells - 40 hour (AID 1224874); settings: RealTime-Glo luminescence; max response: active compounds read low; further: nearly all actives have a fitted effect of over 50% in size
In short: (§4)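 HEK293 cells mixed with RealTime-Glo reagents (NanoLuc plus cell-permeant prosubstrate) at 600 cells/well, preincubated 5 h at 37 C/5% CO2, then given 23 nL compound in DMSO. Nonlytic luminescence from viable cells was read at 0, 8, 16, 24, 32 and 40 h.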

[7] = A CellTox Green Cytotoxicity Assay to monitor cytotoxicity in HEK293 cells - 24 hour (AID 1224875); further: series mostly up to about 77 µM; nearly all actives have a fitted effect of over 45% in size
In short: as §2

[8] = A CellTox Green Cytotoxicity Assay to monitor cytotoxicity in HepG2 cells - 16 hour (AID 1224876); further: nearly all actives have a fitted effect of over 45% in size
In short: (§5)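 HepG2 cells were seeded together with the CellTox Green dye at 600 cells/well, left 5 h at 37 C/5% CO2, then given compounds in DMSO. Fluorescence from dye bound to dead-cell DNA was read repeatedly over 40 h of treatment at 37 C.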

[9] = qHTS RealTime-Glo MT Cell Viability Assay in HepG2 cells - 32 hour (AID 1224877); further: nearly all actives have a fitted effect of over 55% in size
In short: (§6)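 Luminescence read-out: viable HepG2 cells reduce a prosubstrate to a NanoLuc substrate, giving a signal proportional to live cell number. Reads taken at 0, 8, 16, 24, 32 and 40 h of compound exposure at 37 C.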

[10] = A CellTox Green Cytotoxicity Assay to monitor cytotoxicity in HepG2 cells - 24 hour (AID 1224878); further: nearly all actives have a fitted effect of over 45% in size
In short: as §5

[11] = A CellTox Green Cytotoxicity Assay to monitor cytotoxicity in HepG2 cells - 40 hour (AID 1224879); further: nearly all actives have a fitted effect of over 40% in size
In short: as §5

[12] = qHTS RealTime-Glo MT Cell Viability Assay in HEK293 cells - 0 hour (AID 1224880)
In short: as §4

[13] = A CellTox Green Cytotoxicity Assay to monitor cytotoxicity in HEK293 cells - 32 hour (AID 1224881); further: nearly all actives have a fitted effect of over 40% in size
In short: as §2

[14] = A CellTox Green Cytotoxicity Assay to monitor cytotoxicity in HepG2 cells - 0 hour (AID 1224882); further: nearly all actives have a fitted effect of over 35% in size
In short: as §5

[15] = A CellTox Green Cytotoxicity Assay to monitor cytotoxicity in HepG2 cells - 32 hour (AID 1224883); further: nearly all actives have a fitted effect of over 50% in size
In short: as §5

[16] = A CellTox Green Cytotoxicity Assay to monitor cytotoxicity in HEK293 cells - 8 hour (AID 1224884); further: nearly all actives have a fitted effect of over 35% in size
In short: as §2

[17] = qHTS RealTime-Glo MT Cell Viability Assay in HepG2 cells - 16 hour (AID 1224885); further: nearly all actives have a fitted effect of over 50% in size
In short: as §6

[18] = qHTS RealTime-Glo MT Cell Viability Assay in HepG2 cells - 8 hour (AID 1224873); further: nearly all actives have a fitted effect of over 55% in size
In short: as §3
On the % scale 0 is the no-effect control and ±100 the full control effect.

O=C(CCCl)NCCc1ccccc1
inactive: Potency [1] | Potency [2] | outcome [3] | Potency [4] | Potency [5] | max response [6] 5.46% | Potency [7] | Potency [8] | outcome [9] | Potency [10] | Potency [11] | Potency [12] | Potency [13] | Potency [14] | Potency [15] | Potency [16] | outcome [17]

CCCCOC(=O)C(C)O (configuration not stated)
inactive: Potency [1] | Potency [2] | Potency [4] | Potency [5] | outcome [18] | max response [6] 11.1% | Potency [7] | Potency [8] | outcome [9] | Potency [10] | Potency [11] | Potency [12] | Potency [13] | Potency [14] | Potency [15] | Potency [16] | outcome [17]

CC(=O)OCC(=O)Nc1cc(C#N)cc(NC(=O)COC(C)=O)c1Cl
inactive: Potency [1] | Potency [2] | Potency [4] | Potency [5] | outcome [18] | max response [6] 0.686% | outcome [9] | Potency [10] | Potency [11] | Potency [12] | Potency [13] | Potency [14] | Potency [15] | Potency [16] | outcome [17]

OCC(O)CN1CCN(c2ccccc2)CC1 (configuration not stated)
inactive: Potency [1] | Potency [2] | Potency [4] | Potency [5] | outcome [18] | max response [6] 1.76% | Potency [7] | Potency [8] | outcome [9] | Potency [10] | Potency [11] | Potency [12] | Potency [13] | Potency [14] | Potency [15] | Potency [16] | outcome [17]

O=[N+]([O-])c1c(Cl)cc(Cl)cc1Cl
inactive: Potency [1] | outcome [3] | Potency [5] | outcome [18] | max response [6] -1.77% | Potency [8] | outcome [9] | Potency [10] | Potency [11] | Potency [12] | Potency [14] | Potency [15] | Potency [16] | outcome [17]

NC(=O)[C@@H]1CSSCCC(=O)N[C@@H](CCCCN=C(N)N)C(=O)NCC(=O)N[C@@H](CC(=O)O)C(=O)N[C@@H](Cc2c[nH]c3ccccc23)C(=O)N2CCC[C@H]2C(=O)N1 ([Mpa][hArg]GDWPC-NH2; disulfide 1-7)
inactive: Potency [1] | Potency [2] | outcome [3] | Potency [5] | outcome [18] | max response [6] 0% | Potency [7] | Potency [8] | outcome [9] | Potency [10] | Potency [11] | Potency [12] | Potency [13] | Potency [14] | Potency [15] | Potency [16] | outcome [17]

Cc1c(N)cccc1Cl
inactive: Potency [1] | Potency [2] | Potency [4] | Potency [5] | outcome [18] | max response [6] 5.05% | Potency [7] | Potency [8] | outcome [9] | Potency [10] | Potency [11] | Potency [12] | Potency [13] | Potency [14] | Potency [15] | Potency [16] | outcome [17]

C[C@@H](O)C(=O)O
inactive: Potency [1] | Potency [2] | outcome [3] | Potency [4] | Potency [5] | outcome [18] | max response [6] 3.5% | Potency [7] | Potency [8] | outcome [9] | Potency [10] | Potency [11] | Potency [12] | Potency [13] | Potency [14] | Potency [15] | Potency [16] | outcome [17]
